A selection: hits, their analogues and other compounds. The true share with any hit is near 10%.
FLuc inh: blocks purified firefly luciferase enzyme activity. Potency, µM (doses to about 115 µM), most hits filed as inhibitors. purified P. pyralis luciferase, luminescence, biochemical. hit rate 2.5% among 76,000. P08659; further: nearly all actives have a fitted effect of over 65% in size
Target sequence (P08659 whole entry, looked up): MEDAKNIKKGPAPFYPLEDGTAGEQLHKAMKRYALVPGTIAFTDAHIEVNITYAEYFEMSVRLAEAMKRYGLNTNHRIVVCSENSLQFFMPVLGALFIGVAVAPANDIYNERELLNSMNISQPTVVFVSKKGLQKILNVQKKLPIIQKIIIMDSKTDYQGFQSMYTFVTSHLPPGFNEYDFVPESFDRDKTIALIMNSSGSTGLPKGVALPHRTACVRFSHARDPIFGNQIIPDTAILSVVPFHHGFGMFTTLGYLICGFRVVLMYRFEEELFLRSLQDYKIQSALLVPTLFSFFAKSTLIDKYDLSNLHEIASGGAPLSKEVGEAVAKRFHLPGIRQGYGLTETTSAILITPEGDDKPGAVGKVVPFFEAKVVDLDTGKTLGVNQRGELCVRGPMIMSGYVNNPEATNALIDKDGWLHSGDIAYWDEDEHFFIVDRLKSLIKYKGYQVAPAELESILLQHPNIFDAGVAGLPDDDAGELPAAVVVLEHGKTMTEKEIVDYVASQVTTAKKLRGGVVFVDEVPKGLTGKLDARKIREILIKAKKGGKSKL
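Biochemical qHTS: compound (6-point titration) added to 10uM D-luciferin plus 10uM ATP in Tris acetate pH 7.5 buffer with Mg, Tween-20 and BSA, then purified enzyme at 10nM; light output imaged.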
HEK cytotox: cytotoxic compounds in HEK 293 cells; hit rate 6.6% among 94,000; HEK 293 viability, ATP luminescence (CellTiter-Glo), 48-72 h; AID 1345083; Potency, µM (series often up to 115 µM), without a hit: top-dose activity change, negative = cytotoxicity, hits mostly inhibitors; further: nearly all actives have a fitted effect of over 60% in size
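CellTiter-Glo luminescence (cellular ATP) was read after 48 or 72 hr of compound exposure at 37 degree Celsius. Cells were HEK 293 plated at 250 cells/well.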
GPT2 inh: GPT2 alanine aminotransferase inhibition; hit rate 0.25% among 100,000; Q8TD30; Potency, µM (top dose mostly 57.7 µM), for inactives: at the highest dose activity change, negative = inhibition, most hits filed as inhibitors; Recombinant GPT2, coupled pyruvate oxidase/HRP Amplex Red fluorescence; further: nearly all actives have a fitted effect of over 60% in size
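GPT2 10ng/uL, a-KG 250uM, L-Ala 2mM, HEPES pH7.5 + 0.0001% Tween; 30 min RT. Then Amplex mix (PO/HRP/ThPP), 30 min RT dark, fluorescence. AOA 50uM used as positive control.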
NIH3T3 tox: cytotoxic compounds in NIH 3T3 cells. NIH 3T3 viability, CellTiter-Glo ATP luminescence, 48-72 h. Potency, µM (titrated, usually from 96.7 µM), for the others: at the highest dose activity change, negative = cytotoxicity, actives largely listed as inhibitors. hit rate 4.3% among 94,000. AID 1345082; further: nearly all actives have a fitted effect of over 55% in size
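ATP-dependent luminescence (CellTiter-Glo) served as the viability signal for NIH 3T3 cells treated with compound for 48 or 72 hr at 37 °C.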
hNpr1 antagonist: human Npr1 receptor antagonism | P16066 | HEK293 hNpr1 GloSensor cGMP, ANP-stimulated luminescence | Potency, µM (series often up to 46.3 µM), for inactives: at the top dose activity change, negative = inhibition, hits mostly inhibitors | hit rate 1.6% among 76,000 | AID 1347048; calls by dose curve; further: nearly all actives have a fitted effect of over 60% in size
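HEK293 cells stably expressing human Npr1 and cGMP GloSensor pGS-40F, loaded 2 h with 2% GloSensor reagent, given compound 30 min at room temperature. Luminescence read before and 20 min after 0.1 nM hNppA.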
* marks the source's active call; other numbers are inactive results; [ ] = remark or other dose. Unless noted, the call rests on the fitted dose curve; in most records, active means well fitted curve in the direction sought with a large enough effect; inconclusive means small, poorly fitted or top-dose-only effect, or another doubt; inactive means no such curve, though single readings can be large; an effect the other way counts as inactive or inconclusive. On the % scale 0 is the no-effect control and ±100 the full control effect; potency means the concentration at half of the fitted maximal effect.

What do the screens show for `O=C(Nc1cccc(Cl)c1)C1=NO[C@@H]2CN(c3ccccn3)C[C@H]12`?
FLuc inh: inactive; HEK cytotox: 100µM*; GPT2 inh: -9%[88.5 µM]; NIH3T3 tox: inconclusive; hNpr1 antagonist: -8%[70.6 µM]

How did C[C@H]1[C@@H]2[C@@H](O)C([C@H](C)C(=O)N3CCc4ccccc4C3)CC[C@@]2(C)CC[C@@H]1NC(=O)c1cnccn1 (some centres not stated) do in these assays?
FLuc inh: inactive; HEK cytotox: inconclusive; GPT2 inh: 3%; NIH3T3 tox: inconclusive; hNpr1 antagonist: -9%

What do the screens show for `C=CCN(C)C(=O)[C@@H]1Cc2cn(Cc3nccn3C)c3cccc(c23)[C@H](CC(C)C)N1`?
FLuc inh: inactive; HEK cytotox: 100µM*; GPT2 inh: 2%[88.5 µM]; NIH3T3 tox: inconclusive; hNpr1 antagonist: 4%[70.6 µM]

How did O=C(N[C@@H]1CN(Cc2ccc(Cl)c(F)c2)C[C@H]1CO)C1CCC1 do in these assays?
FLuc inh: inactive; HEK cytotox: inconclusive; GPT2 inh: inactive; NIH3T3 tox: -13%; hNpr1 antagonist: 3%

Results for O=C(c1coc(COc2ccc(F)cc2Cl)n1)N1CCCCO1 ?
FLuc inh: 35µM*; HEK cytotox: inconclusive; GPT2 inh: inactive; NIH3T3 tox: -1%; hNpr1 antagonist: -17%

What do the screens show for `COc1ccc(C(=O)N2CCC3(C2)C(=O)N(c2ccccc2)c2ccccc23)cc1` (configuration not stated)?
HEK cytotox: inconclusive; GPT2 inh: inactive; NIH3T3 tox: -18%

How did CSCCC(=O)N1CCc2[nH]nc(-c3ccc(C(F)(F)F)cc3)c2C1 do in these assays?
FLuc inh: inconclusive; HEK cytotox: inconclusive; GPT2 inh: inconclusive; NIH3T3 tox: inconclusive; hNpr1 antagonist: -14%

Results for O=C(O)CCC(=O)N1Cc2ccccc2CC2(CCCCN2CCc2ccccc2)C1 (configuration not stated) ?
HEK cytotox: inactive; GPT2 inh: inactive; NIH3T3 tox: inactive

What do the screens show for `CCN1c2cc(C(=O)Nc3ccc(Cl)cc3)ccc2C(=O)N2CCCC21` (configuration not stated)?
FLuc inh: inactive; HEK cytotox: -27%; GPT2 inh: inactive; NIH3T3 tox: -3%; hNpr1 antagonist: 0%

What do the screens show for `COc1ccccc1-c1ccc2c(C(=O)NCc3ccc(F)cc3)nn(C)c2n1`?
HEK cytotox: -29%; GPT2 inh: inactive; NIH3T3 tox: -29%

How did O=C(Nc1ccc2c(c1)OCCO2)N1CCC(Cc2nncn2-c2ccccc2)CC1 do in these assays?
HEK cytotox: 2%; GPT2 inh: inactive; NIH3T3 tox: -25%

Results for COc1ccc(-c2cc(N3CCCC(NC(=O)c4ccc(C)c(F)c4)C3)n[nH]2)cc1 (configuration not stated) ?
FLuc inh: inactive; HEK cytotox: inconclusive; GPT2 inh: inactive; NIH3T3 tox: inconclusive; hNpr1 antagonist: -18%

How did CCOCC1(C)COc2ccc(C(=O)Nc3cccc(OC)c3)cc2N1 (configuration not stated) do in these assays?
FLuc inh: 20µM*; HEK cytotox: inconclusive; GPT2 inh: -25%[88.5 µM]; NIH3T3 tox: -30%[138 µM]; hNpr1 antagonist: -4%[70.6 µM]

What do the screens show for `COCC(=O)N1CCCC(C(=O)N2CCC(c3nc4ncccc4[nH]3)C2)C1` (configuration not stated)?
HEK cytotox: 0%; GPT2 inh: 3%; NIH3T3 tox: -21%

How did Cc1noc(C)c1-c1cc2cc(CN(C)C)oc2c(Nc2ccncn2)n1 do in these assays?
FLuc inh: inactive; HEK cytotox: inconclusive; GPT2 inh: -1%[88.5 µM]; NIH3T3 tox: 45µM*; hNpr1 antagonist: -3%[70.6 µM]

Results for Cc1cc(Cl)ccc1-c1ccccc1CN ?
HEK cytotox: inconclusive; GPT2 inh: inactive; NIH3T3 tox: 22µM*

How did O=C(NCCC1=CCCCC1)C1CCN(C(=O)c2ncn3c2COC(c2ccccc2)C3)CC1 (configuration not stated) do in these assays?
FLuc inh: 2µM*; HEK cytotox: -7%; GPT2 inh: inactive; NIH3T3 tox: -10%; hNpr1 antagonist: -22%

How did COc1ccccc1Nc1ccnc(N2CCC(C(=O)NCc3cccs3)CC2)n1 do in these assays?
HEK cytotox: inconclusive; GPT2 inh: -6%; NIH3T3 tox: inconclusive

How did CC1=C[C@@H](CN(C)CCN(C)C)[C@H](C(C)C)C[C@H]1Cc1nnc(-c2ccccc2)o1 do in these assays?
FLuc inh: inactive; HEK cytotox: 45µM*; GPT2 inh: 1%[88.5 µM]; NIH3T3 tox: 28µM*; hNpr1 antagonist: 2%[70.6 µM]

What do the screens show for `COc1ccc(Nc2cccc(CN3CCCC(C)(NC(C)=O)C3)c2)cc1` (configuration not stated)?
FLuc inh: inactive; HEK cytotox: inconclusive; GPT2 inh: inconclusive; NIH3T3 tox: -48%[138 µM]; hNpr1 antagonist: -18%[70.6 µM]

What do the screens show for `Cc1cnc(CC2CCCN(S(=O)(=O)c3cccs3)C2)n1C(C)C` (configuration not stated)?
HEK cytotox: inconclusive; GPT2 inh: 0%; NIH3T3 tox: -15%

What do the screens show for `O=C(NCc1cccc(Cl)c1)c1ccc2nnc(-c3cccc(C(F)(F)F)c3)n2c1`?
HEK cytotox: inconclusive; GPT2 inh: inactive; NIH3T3 tox: 32µM*

Results for CCOc1ccc(NC(=O)Cn2c(-c3ccccc3)nc(C)cc2=O)cc1 ?
FLuc inh: inactive; HEK cytotox: inconclusive; GPT2 inh: inactive; NIH3T3 tox: inconclusive; hNpr1 antagonist: -3%

What do the screens show for `CC(C)NC(=O)N1CCC2(CC1)CC(N(Cc1ccc(F)cc1)C1CC1)CCO2` (configuration not stated)?
FLuc inh: inactive; HEK cytotox: -15%; GPT2 inh: inactive; NIH3T3 tox: -12%; hNpr1 antagonist: -19%

How did CCOC(=O)C1CCN(C(=O)C2CCc3nnc(CNC(=O)NC(C)(C)C)n32)CC1 (configuration not stated) do in these assays?
HEK cytotox: -8%; GPT2 inh: -3%; NIH3T3 tox: -4%

Results for COc1cccc(CN2CCOC3(CCN(Cc4ccc5[nH]ccc5c4)CC3)C2=O)c1 ?
FLuc inh: inactive; HEK cytotox: inconclusive; GPT2 inh: 3%[88.5 µM]; NIH3T3 tox: inconclusive; hNpr1 antagonist: -2%[70.6 µM]

How did COc1ccc(-c2ccnc3nc(-c4cccs4)nn23)c(F)c1 do in these assays?
FLuc inh: inactive; HEK cytotox: -7%; GPT2 inh: inactive; NIH3T3 tox: 2%; hNpr1 antagonist: 2%

Results for O=C(NCc1ccccc1F)c1cn2cc(-c3ccccc3)sc2n1 ?
HEK cytotox: inactive; GPT2 inh: -6%; NIH3T3 tox: inactive

What do the screens show for `CC1=C[C@@H](CN2CCC(C(N)=O)CC2)[C@H](C(C)C)C[C@H]1Cc1nnc(-c2ccc(C)cc2)o1`?
FLuc inh: inactive; HEK cytotox: 35µM*; GPT2 inh: 1%; NIH3T3 tox: 32µM*; hNpr1 antagonist: 9%

Screening data from PubChem BioAssay.
